# Source: PubChem
# IMPase cell inh: IMPase inhibition in cells; CHO-M1 cells, IP1 accumulation, HTRF TR-FRET ratio; inhibition (IP1 accumulation), % at 46.1 µM; 120,000 tested, under 10 active; AID 901; active = well fitted curve in the direction sought with a large enough effect in the signal ratio, not every such curve was filed as active; inconclusive = small, poorly fitted or top-dose-only effect, or a change in a side signal; inactive = no such curve, though single readings can be large or run the other way; the % refers to the signal ratio;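 also: cells stimulated with carbachol in lithium chloride buffer; higher means more IMPase inhibition seen as more IP1 and lower FRET ratio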
#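 In this qHTS, compounds (final up to 46 uM) act on CHO-M1 cells that are then activated through the M1 receptor with carbachol, in pH 7.4 buffer containing 50 mM LiCl, for 30 min. IP1 accumulation is quantified by the IP-One immunoassay.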
# HPGD inh: inhibitors of human 15-hydroxyprostaglandin dehydrogenase (HPGD); Potency, µM, actives largely listed as inhibitors; purified HPGD, NADH fluorescence kinetic, PGE2 substrate; 150,000 tested, 4.3% active; AID 894
#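 20 nM HPGD preincubated 15 min at room temperature with compound in 50 mM Tris-HCl pH 8, 0.01% Tween 20. Started with 1 mM NAD+ and 30 uM prostaglandin E2; NADH fluorescence (360/450 nm) read 5 times over 30-s intervals, last minus first.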
# ALDH1A1 inh: inhibitors of human aldehyde dehydrogenase 1A1; P00352; Purified ALDH1A1, NADH fluorescence, propionaldehyde substrate; Potency, µM (series often up to 75.3 µM), most hits filed as inhibitors; 220,000 tested, 7.3% active
# Target sequence (P00352 whole entry, looked up): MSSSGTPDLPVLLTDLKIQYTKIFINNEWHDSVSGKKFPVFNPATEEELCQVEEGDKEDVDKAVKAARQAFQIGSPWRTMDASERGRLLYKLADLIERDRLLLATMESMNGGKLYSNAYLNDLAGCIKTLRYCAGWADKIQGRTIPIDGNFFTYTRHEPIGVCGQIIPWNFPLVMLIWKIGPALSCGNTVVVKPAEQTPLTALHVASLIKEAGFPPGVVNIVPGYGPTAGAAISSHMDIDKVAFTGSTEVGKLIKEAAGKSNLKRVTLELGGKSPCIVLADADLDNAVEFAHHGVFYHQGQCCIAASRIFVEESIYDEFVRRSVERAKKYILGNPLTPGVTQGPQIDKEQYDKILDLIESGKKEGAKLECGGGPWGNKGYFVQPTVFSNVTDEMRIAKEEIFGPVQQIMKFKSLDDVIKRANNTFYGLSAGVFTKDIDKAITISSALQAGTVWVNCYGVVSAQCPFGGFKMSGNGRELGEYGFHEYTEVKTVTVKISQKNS
# Hits are given with their value; i = inactive; ? = inconclusive; nt = no result given; [ ] = dose if it differs, or a comment. Only some compounds are listed: those with a hit (about 9% of all), similar ones and a draw of the others. Unless noted, calls follow the shape of the dose curve; as a rule, active = well fitted inhibition curve with a large enough effect (not every such curve was filed as active); inconclusive = small, poorly fitted or top-dose-only effect, or another doubt; inactive = no such curve, though single readings can be large or run the other way.
SMILES,IMPase cell inh,HPGD inh,ALDH1A1 inh
CC1Cc2ccccc2N1S(=O)(=O)c1cnc[nH]1 (stereo not drawn),i,i,i
Oc1ccc(O)cc1,i,7.9µM,i
CCCCc1ccc(/C=C2\C(=O)ON=C2c2ccccc2)s1,nt,i,i
COc1ccc(N(C(=O)Cn2nnc(-c3ccccc3F)n2)C(C(=O)NCC2CCCO2)c2ccc(Cl)cc2)cc1 (stereo not drawn),nt,nt,i
O=C(NCCC[N+]1=CC=N[C@H]1c1ccccc1)N1CCCc2nc(-c3ccc(Br)cc3)ccc21,nt,nt,i[13.5 µM]
O=C(Nc1ccc2nn(-c3ccccc3)nc2c1)c1ccc(-c2cccc(Cl)c2)o1,i,nt,nt
Cc1ccc2[nH]c(=S)cc(C)c2c1,i,7.08µM,3.16µM
CC(C)C(=O)NC(=S)Nc1ccc(CN2CCOCC2)cc1,nt,nt,i
COC(=O)C1=C(C)NC(=S)NC1c1ccc(-c2cccc(Cl)c2)o1 (stereo not drawn),nt,i,2µM
CC1CCCC(NC(=O)COC(=O)Cc2ccsc2)C1C (stereo not drawn),i,i,i
COc1cccc(Nc2cc(C)nc3nc(C)nn23)c1,i,i,i
COc1ccc(CC(=O)OCCN(C)C)cc1,i,i,i
CCC(C)C(=O)OC1CC(O)C=C2C=CC(C)C(CCC(O)CC(O)CC(=O)O)C21 (stereo not drawn),nt,i,i
Cc1c(C(=O)Oc2ccc(-c3cnc4ccccc4n3)cc2)cccc1[N+](=O)[O-],i,i,?
COc1ccc2c(c1)c(C(=O)CN1CCC(C(N)=O)CC1)c(C)n2C,i,i,i
Cc1nc(-c2ccc(O)c(O)c2)cs1,i,22µM,?
CCOC(=O)N1CCN(c2ccc(Cl)cc2)CC1,nt,i,i
CCN(CC)S(=O)(=O)c1ccc(NC(=O)COC(=O)CCc2cc(OC)c(OC)c(OC)c2)cc1,i,i,2.51µM
COc1ccc(C(=O)N/N=C/C(C)c2ccccc2)cc1OC (stereo not drawn),i,i,i
CC(=O)OCCNc1cc(SCc2ccco2)c2nonc2c1[N+](=O)[O-],i,?,?
Cc1cc(C)cc(NC(=S)N2CCC(NC(=O)c3ccccc3C)CC2)c1,nt,nt,i
CCOC(=O)C1=C(C)c2ccccc2N(C(=O)OC)C1(C)C(=O)OCC (stereo not drawn),nt,?,31.6µM
CCOC(=O)c1cc(NC(=O)c2ccco2)ccc1N1CCOCC1,nt,nt,i
COCCn1c(SCC(=O)N2CCCc3ccccc32)nc2c(c1=O)SC(C)C2 (stereo not drawn),i,i,20µM
COC(=O)c1c(NC(=O)CSc2nnnn2-c2ccccc2)sc2c1CCC(C(C)(C)C)C2 (stereo not drawn),i,i,12.6µM
SMILES,IMPase cell inh,HPGD inh,ALDH1A1 inh
Cc1ccc(O)c(N=Nc2ccc(S(=O)(=O)N3CCOCC3)cc2)c1,nt,nt,i
FC(F)(F)c1cccc(Cc2noc(CN3CCCC(CN4CCCC4)C3)n2)c1 (stereo not drawn),nt,nt,i
Cc1[nH]nc2ncc(C(=O)c3cc(F)ccc3O)cc12,i,?,i
O=c1c2ccccc2nc(-c2ccccc2)n1/N=C/c1ccc([N+](=O)[O-])cc1,i,i,i
N#C/C(=C\c1ccc(-c2ccc(Br)cc2)o1)C(=O)Nc1ccccc1O,i,nt,nt
CC(=O)Nc1ccc(NC(=O)CCNS(=O)(=O)c2cccc3nsnc23)cc1,nt,nt,12.6µM
COc1cc2c(cc1OC)-c1nnnn1C(C)(C)C2,i,i,?
COC(=O)[C@@]1(Cc2ccc(F)cc2)[C@H]2c3cc(C(=O)N(C)C)n(Cc4ccc(C)o4)c3C[C@H]2CN1C(=O)c1ccccc1,nt,17.8µM,i
Cc1cc(O)c(C(C)C)cc1N=Cc1cc([N+](=O)[O-])ccc1O,nt,nt,i
O=C(O)COc1ccc(C(=O)Cc2ccc3c(c2)OCCCO3)c(O)c1,i,?,22µM
O=C(c1cccs1)N1CCN(c2ncccn2)CC1,i,i,?
O=C(/C=C/c1ccco1)NC(=S)Nc1ccc(Cl)cn1,i,i,10µM
CC1CC(=O)C2=C(C1)OC(N)=C(C#N)C2c1coc2ccccc2c1=O (stereo not drawn),i,i,18µM
CCN(CC(N)=O)S(=O)(=O)c1ccc(Br)cc1,i,i,i
COc1ccccc1-c1nccc(-n2ccnc2)n1,nt,i,i
CCN1CCc2c(sc(NC(=S)NC(=O)c3ccccc3)c2C#N)C1,i,i,?
O=C(c1ccco1)N1CCN(C(=O)N2CCOCC2)CC1,i,i,31.6µM
Cn1cc(Cl)c(-c2n[nH]c(=S)n2C2CCCCC2)n1,nt,nt,i
Cc1csc(NC(=O)c2cc3c(s2)CCC3)n1,i,7.9µM,?
CN(C)C(=O)N1CCC(C(=O)N2CCCC(C(=O)c3ccc(C(C)(C)C)cc3)C2)CC1 (stereo not drawn),nt,nt,i
CCOC(=O)CC(C)(C)/C(C)=N/Nc1ccc([N+](=O)[O-])cc1[N+](=O)[O-],nt,i,i
Cc1onc(-c2ccccc2Cl)c1C(=O)Nc1cccnc1,i,i,22.4µM
O=C(NCCN1CCOCC1)c1cc2sccc2n1Cc1ccc(F)cc1,i,25µM,i
Cc1cc(C(=O)NCc2ccccc2F)cs1,i,16µM,i
CCC(=O)N1CCN(c2nc(C)nc3sc(C)c(C)c23)CC1,i,?,i
SMILES,IMPase cell inh,HPGD inh,ALDH1A1 inh
C#CCOCCOCCOCCNc1nc(N2CCN(C(=O)[C@H](Cc3ccc(O)cc3)n3cc([C@@H](N)CC(C)C)nn3)CC2)nc(N2CCN(C(=O)[C@H](Cc3ccc(O)cc3)n3cc([C@@H](N)CC(C)C)nn3)CC2)n1,nt,nt,16µM
COc1cc(/C=C2\CC/C(=C\c3cc(OC)c(O)c(OC)c3)C2=O)cc(OC)c1O,nt,?,i
CCOCC(=O)N1CCCC(C(=O)OCC)C1 (stereo not drawn),i,i,3.55µM
Cc1ccc(CN2CCN(C(=O)c3ccco3)CC2)cc1,i,i,i
C=CCn1c(SCC(=O)Nc2sc(C)c(C)c2C(=O)OCC)nnc1-c1sc(N)nc1C,i,i,14µM
O=c1oc2c3c4c(cc2s1)CCCN4CCC3,i,22µM,25µM
COc1ccc(-c2nc3ccccc3n3c(-c4ccc(OC)cc4)c4c(=O)n(C)c(=O)n(C)c4c23)cc1,i,nt,nt
CCc1ccc(-c2nc(SCC(=O)N3CCOCC3)n[nH]2)cc1,nt,nt,i
O=C(COC(=O)c1ccc(F)cc1F)NC1CC1,nt,nt,i
CCOc1ccc(OCC(=O)N2CCOCC2)cc1,?,i,i
O=C(CNC(=O)c1ccccc1)OC(C(=O)c1ccccc1)c1ccccc1 (stereo not drawn),i,i,i
Cc1ccc(C(=O)NNC(=O)c2ccc(C)cc2)cc1,nt,nt,i
Cn1c(=O)[nH]c(=O)c2c1nc(NCc1ccco1)n2Cc1ccccc1Cl,nt,nt,i
Cc1[nH]c(=O)[nH]c(=O)c1CSc1nnc(CCCCCNC(=O)OC(C)(C)C)o1,i,25.1µM,i
CC1CCCCN1C(=O)Nc1ccccc1Cl (stereo not drawn),nt,nt,i
Cc1nc(-n2ncc(C#N)c2N)c2c3c(sc2n1)CCC3,i,i,i
CCOC(=O)c1c(C)oc2ccc(O)c(CN3CCCCC3)c12,i,i,i
O=C(N1CCOCC1)N1CCCN(C(=O)N2CCOCC2)CC1,?,i,i
O=C(NC(=S)Nc1ccccc1N1CCOCC1)c1ccc([N+](=O)[O-])cc1,nt,i,?
CCOc1ccccc1NC(=S)NCCc1ccccc1,nt,nt,i
Cn1nnnc1SCCNCc1cc(Cl)ccc1OCc1ccccc1,nt,i,13µM
COc1ccc(OC)c(C(=O)COC(=O)C2CC3CCCC(C2)C3=O)c1 (stereo not drawn),i,i,7.1µM
O=C(O)CNC(=O)c1ccc(OC(F)F)cc1,i,i,i
CN(C)c1nc(Oc2ccc(=O)n(-c3ccccc3)n2)nc(N2CCOCC2)n1,i,i,i
O=C(/C=C/c1ccccc1)N1CCCC1CO (stereo not drawn),nt,nt,i[13.5 µM]
CCOC(=O)CSC1=C(C#N)C(c2ccc(Cl)cc2)C(C(=O)OC)C(=O)N1 (stereo not drawn),?,i,25µM
